Out of some 6,200 compounds screened, about 2,900 (47%) were called active. Rule as the data show it: active = inhibition above about 50%; inactive = the rest. The set was probably picked from earlier hits. The list shows a part of the results.
assay: Mycobacterium tuberculosis growth inhibition, primary screen (AID 1259343); settings: inhibition: at 10 µM, stronger effect = higher value; outcome: 10 uM

| SMILES | inhibition |
| --- | --- |
| c1ccc(-c2nc3c(ccc4ccccc43)[nH]2)nc1 | 96.1% (active) |
| Cc1ccc(CNS(=O)(=O)Cc2ccc(F)cc2)cc1F | 29.8% (inactive) |
| O=C(O)c1cnc(/C=C/c2cccc(C(F)(F)F)c2)s1 | -17.4% (inactive) |
| CC[n+]1c(-c2ccccc2)c2cc(N)ccc2c2ccc(N)cc21 | 99.5% (active) |
| OCc1ccc(-c2ccc(-c3ccc(CO)s3)o2)s1 | 48.6% (inactive) |
| Cc1ccc(C(C)C)cc1OCCCn1cnc2ccccc21 | 78.4% (active) |
| COC(=O)CN1C(c2ccc(OC)cc2)=Nc2ccc(Br)cc2C1c1ccccc1 (stereo unspecified) | 29.4% (inactive) |
| Nc1ccc(-n2cnc3ccccc32)cc1 | 90.2% (active) |
| Cc1ccc(-c2nnc(SCc3c(C)noc3C)o2)cc1 | 79% (active) |
| CCCc1cc(NCC2CCCO2)n2nc(C)c(-c3ccccc3)c2n1 (stereo unspecified) | 39.6% (inactive) |
| CC(C)CCn1c(N2CCCCC2)nc2c1c(=O)n(C)c(=O)n2C | -32.3% (inactive) |
| FC(F)(F)c1cccc(C(OCCN2CCN(Cc3ccco3)CC2)c2ccccc2)c1 (stereo unspecified) | -3.93% (inactive) |
| Cc1ccc(NC(=O)C(C)OC(=O)c2cccc(C)c2C)cc1 (stereo unspecified) | 18.8% (inactive) |
| CC(C)CCNc1nc(C(=O)OC(C)C(N)=O)cs1 (stereo unspecified) | 20.4% (inactive) |
| CCCc1ccc(C(O)c2ncc(-c3cccc(F)c3)[nH]2)cc1 (stereo unspecified) | 35.4% (inactive) |
| C=C(C)CN=c1scc(-c2ccco2)n1N=Cc1ccc(O)cc1O | 89.4% (active) |
| CN(CC(=O)Nc1sc2c(c1C#N)CCCCC2)Cc1ccco1 | 49.1% (inactive) |
| COc1ccc(CNC(=O)Nc2ncc([N+](=O)[O-])s2)cc1 | 11.6% (inactive) |
| Cc1ccccc1Cn1nc(-c2ccccc2)ccc1=O | -7.28% (inactive) |
| Cc1ccc(-c2nc(CN3CCc4ccccc4C3)co2)c(C)c1 | 27.7% (inactive) |
| N=C1SCC(=O)N1c1ncc(Cc2ccccc2)s1 | 102% (active) |
| O=C1c2sc3nnc(-c4ccccc4)c(=O)n3c2C(=O)N1c1cccc(Cl)c1Cl | 90.4% (active) |

| SMILES | inhibition |
| --- | --- |
| N#Cc1ccc(-c2ccc(O)cc2)cc1 | 96.9% (active) |
| Fc1ccc(SCCc2ccncc2)cc1 | 57.7% (active) |
| Cc1nc2c(-c3ccccc3)c[nH]n2c(=O)c1C | 23.2% (inactive) |
| Oc1ccc(C=Nc2ccc3oc4ccccc4c3c2)c(O)c1O | 95% (active) |
| O=C(CCl)Nc1ncc(Cc2ccccc2)s1 | -18.1% (inactive) |
| CCC(=O)N(c1nnc(SCC(=O)c2cc(C)n(-c3cc(C)on3)c2C)s1)C1CC1 | 72.7% (active) |
| N#Cc1c(Cl)nsc1NC1CCSc2c(F)cccc21 (stereo unspecified) | 11.2% (inactive) |
| CC1CCC(NC(=O)c2ccc(Br)o2)CC1 (stereo unspecified) | 25.1% (inactive) |
| Cc1cccn2c(=O)nc(SC/C=C/c3ccccc3)nc12 | 7.88% (inactive) |
| O=[N+]([O-])c1ccc(C2SCCS2)cc1 | -11.2% (inactive) |
| Nc1cc(S(=O)(=O)Nc2ccc(Br)cc2)ccc1Cl | 30% (inactive) |
| Cc1nc(-n2nc(-c3ccco3)cc2NC(=O)C2CC2)[nH]c(=O)c1C | 99.8% (active) |
| Cc1cc(C(=O)Nc2ccc(OC(F)F)c(Cl)c2)on1 | 91.1% (active) |
| COc1ccc2cc(C3CN(CCC(F)(F)C(F)F)CCO3)ccc2c1 (stereo unspecified) | 42.7% (inactive) |
| CCCOc1ccc(Cc2nn[nH]n2)cc1 | 34.6% (inactive) |
| CC(C)NC(=O)CC1(C(=O)Nc2ccc(-c3ccccc3)cc2)CCCC1 | 91.1% (active) |
| CC1Cc2ccccc2N1Sc1ccc([N+](=O)[O-])cc1 (stereo unspecified) | 58.6% (active) |
| Cc1ccccc1CSc1nc2c(c(=O)n1C)SCC2 | 45.6% (inactive) |
| COc1ccc(CC(=O)Nc2cc(C)nn2-c2nc(C)c(C)c(=O)[nH]2)cc1OC | 100% (active) |
| Cc1ncsc1CCC(=O)N1CCC(C(=O)Nc2cccc(-c3ccco3)c2)CC1 | 86.6% (active) |
| O=C(CSc1nnc(Cc2cccs2)n1C1CC1)N1CCOC1=O | -19.6% (inactive) |
| O=C1OCC(CO)(CO)N=C1NNc1cc(Cl)ccc1Cl | 91.9% (active) |

| SMILES | inhibition |
| --- | --- |
| Cc1ccc(CC2CCCN(c3cn[nH]c(=O)c3Cl)C2)cc1 (stereo unspecified) | 41.4% (inactive) |
| CCOc1ccc(C=C2N=C(C(C)(C)C)OC2=O)cc1OC | 23.4% (inactive) |
| COc1ccc(-c2noc(CN3CCCC(C(=O)c4ccccc4)C3)n2)cc1 (stereo unspecified) | 27.8% (inactive) |
| COc1ccc(N2C(=O)C3N=NN(Cc4ccccc4)C3C2=O)cc1Cl (stereo unspecified) | 20.8% (inactive) |
| CN[C@@H]1C[C@@H](c2ccc(Cl)c(Cl)c2)c2ccccc21 | 48% (inactive) |
| CCc1sc(C(=O)OCC(=O)N(C)CC(=O)Nc2ccc(C)cc2)cc1C | -39.5% (inactive) |
| Fc1ccccc1CCNc1ncnc2ccc(Cl)cc12 | 60.7% (active) |
| O=c1[nH]c(=S)[nH]nc1-c1ccc2c(c1)OCCO2 | 36.5% (inactive) |
| O=C(Cn1ncc(Cl)c(Cl)c1=O)Nc1ccc2ccccc2c1 | 11% (inactive) |
| Cc1ccc(Cc2nc(CSCCc3ccccc3)cs2)cc1 | 63.4% (active) |
| Cc1[nH]n(-c2ccc(Cl)cc2)c(=O)c1C1=C(c2c[nH]c3ccccc23)C(=O)N(Cc2ccc(F)cc2)C1=O | 61.5% (active) |
| Brc1ccc(-c2ccc(CN3CCNCC3)s2)cc1 | 73.8% (active) |
| COc1ccc(-c2nnc(C(C)Nc3cccc4c3CCCC4)o2)cc1 (stereo unspecified) | 67.9% (active) |
| O=S(=O)(c1ccc(F)cc1)N1CCN(c2ccnc3cc(Cl)ccc23)CC1 | 3.02% (inactive) |
| COc1ccc2cc(C(=O)NNC(=O)c3ccccn3)c(C)nc2c1 | 0.1% (inactive) |
| O=C(NCc1ccc(F)cc1)c1c(O)nc2sccn2c1=O | 59.5% (active) |
| CCc1ccc(CN(C)C(=O)c2cc(COc3ccc(OC)cc3Cl)on2)nc1 | 73% (active) |
| Clc1ccc(-n2ncc3c2CCN(Cc2cc4c(cc2Cl)OCO4)C3)cc1 | 23.9% (inactive) |
| CCCN(CCC)C(=O)c1nn(-c2ccccn2)c2nccc(-c3cccs3)c12 | 41.7% (inactive) |
| CCc1cnc(N2CC[C@@H](c3ccc4ccccc4c3)[C@H](O)C2)nc1 | 86.1% (active) |
| CCc1ccc(CN(C)C(=O)c2cc(COc3ccc(-n4cncn4)cc3)on2)cc1 | 36.7% (inactive) |
| O=S(=O)(NCc1ccc2c(c1)OCO2)c1ccc(F)c(C(F)(F)F)c1 | 26.9% (inactive) |

| SMILES | inhibition |
| --- | --- |
| c1ccc(-c2cc(NCCCn3ccnc3)n3ncc(-c4ccccc4)c3n2)cc1 | -16.1% (inactive) |
| CCc1ccc(CNC(=O)c2cncc(Br)c2)s1 | 83.2% (active) |
| Cc1ccc2[nH]cc(-c3cccc(OCC(N)=O)c3)c2c1 | 72.6% (active) |
| O=C(CCc1nnc(Cc2ccc(-c3ccccc3)cc2)o1)NCCc1ccccn1 | 50.7% (active) |
| CC(C)Cn1ccnc1NC(=O)c1cccc(C(F)(F)F)c1 | 52.5% (active) |
| CCCc1cc(=O)[nH]c(-n2nc(C)cc2NC(=O)c2cccc(OC)c2)n1 | 99.8% (active) |
| COc1ccc2c(c1OC)C(=O)OC2Nc1ccc(I)cc1 (stereo unspecified) | 72.8% (active) |
| CC(=O)O[C@@H]1C[C@@]2(C)[C@H](c3ccoc3)C[C@H]3O[C@]32[C@]2(C)C(=O)C(O)=C3C(C)(C)C(=O)C=C[C@]3(C)C12 (stereo partly specified) | 94.8% (active) |
| COc1ccc(OCC(=O)Nc2cc(-c3cccs3)nn2-c2nc(C)cc(=O)[nH]2)cc1 | 99.1% (active) |
| O=S(=O)(Nc1cccc(Br)c1)c1ccc(Br)s1 | 97.3% (active) |
| COc1ccc2nc(C(=O)NCC(C)c3ccccc3)ccc2c1 (stereo unspecified) | 52.4% (active) |
| O=S(=O)(Nc1ccccc1Br)c1ccccc1Br | 91.4% (active) |
| O=C1OCC(CO)(CO)N=C1NNc1ccc(Cl)c(Cl)c1 | 87.5% (active) |
| COc1ccc(CN(C)C(=O)NCC2Cc3ccccc3O2)cc1 (stereo unspecified) | -43.1% (inactive) |
| O=[N+]([O-])c1ccc(C(O)CNC(=S)NCc2ccc3c(c2)OCO3)cc1 (stereo unspecified) | 89.8% (active) |
| Cc1cccc(CC(=O)N(C)CC2Cc3ccccc3O2)c1 (stereo unspecified) | 21% (inactive) |
| CC(C)S(=O)(=O)c1ccc(C(=O)Nc2onc3c2CCC3)cc1 | 84.8% (active) |
| Cc1cc(=O)[nH]c(-n2nc(C3CC3)cc2NC(=O)C23CC4CC(CC(C4)C2)C3)n1 | 99.1% (active) |
| O=C(Nc1ccc(-n2cccn2)nc1)C1CCCC(C(F)(F)F)C1 (stereo unspecified) | 7.71% (inactive) |
| COCCCNc1ccc2c(-c3ccccc3F)noc2n1 | 76.1% (active) |
| O=C1CCCN1CCC1CCN(Cc2nc(-c3ccc(Cl)cc3)no2)CC1 | 74% (active) |
| Cc1ccc2oc(=O)n(CCCOc3ccccc3C)c2c1 | 95.8% (active) |

| SMILES | inhibition |
| --- | --- |
| Cc1cccc(Cn2nc(-c3ccc(F)cc3)c3sc(C)nc3c2=O)c1 | 94% (active) |
| C=CCn1c(SC(C)c2nc3sc(C)c(C)c3c(=O)[nH]2)nnc1C1CCCCC1 (stereo unspecified) | 0.9% (inactive) |
| CC(C)(CNC(=O)Nc1nc2c(s1)CCCC2)c1cccs1 | 1.49% (inactive) |
| COc1cccc(-c2cc(C(=O)O)nc3cc(-c4ccc(Cl)cc4)nn23)c1 | 59.4% (active) |
| O=C(NCC1CCCc2ccccc21)c1ccccn1 (stereo unspecified) | 3.26% (inactive) |
| COc1cccc(CN(C)Cc2nc(-c3cccs3)no2)c1 | 54.7% (active) |
| O=C(CCCn1c(=O)oc2ccccc21)Nc1cccc(-c2ccsc2)c1 | 34.8% (inactive) |
| O=C(CCNc1ccc(Cc2ccncc2)cc1)c1ccc2c(c1)OCO2 | 84.6% (active) |
| Cc1cccc(-c2nnc(C(C)Oc3ccccc3C#N)o2)c1 (stereo unspecified) | 23.4% (inactive) |
| COc1ccccc1CNC(=O)C1(S(=O)(=O)c2ccc(Cl)cc2)CCCC1 | 2.93% (inactive) |
| Cc1ccccc1-c1cnnc(N2CCCC(COc3ccccc3F)C2)n1 (stereo unspecified) | -23.4% (inactive) |
| N#Cc1cccc(OCc2noc(-c3ccsc3)n2)c1 | 34.2% (inactive) |
| CS(=O)c1nncn1CC#Cc1ccc(C(F)(F)F)cc1 (stereo unspecified) | 37% (inactive) |
| COC(=O)C(Nc1ccc(OC)cc1)(c1cc(OC)c(O)c(OC)c1)C(F)(F)F (stereo unspecified) | 84% (active) |
| CCOc1ccc2ccccc2c1C(=O)Nc1cc(C)nn1-c1nc(C)cc(=O)[nH]1 | 101% (active) |
| Cc1c(C(=O)NCc2ccc(C(F)(F)F)cc2)sc(=O)n1Cc1ccc(F)cc1 | 20.5% (inactive) |
| NCC(=O)Nc1ccc(-c2cccc3ccsc23)cc1F | 7.93% (inactive) |
| N#Cc1nc(-c2ccc(Cl)cc2)oc1NC1CC1 | 26.7% (inactive) |

Source: PubChem BioAssay AID1259343 (VanderVen Lab, College of Veterinary Medicine, Cornell …, 2017)
